Tb PYK inh: inhibitors of Trypanosoma brucei pyruvate kinase. TbPYK enzyme, Kinase-Glo Plus ATP luminescence, 45 min. Potency, µM (highest dose often 76.8 µM), usual class: inhibitors. 410,000 tested, 0.12% active. AID 624173; further: nearly all actives have a fitted effect of over 50% in size
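Readout: single end-point luminescence (Kinase-Glo Plus, 10 min). Reaction conditions were TbPYK/substrate plus 130 uM ADP, 45 min at RT, pH 7.2 TEA buffer. No-enzyme wells served as controls, and data were normalized before concentration-response fitting.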
Shiga toxin inh: Shiga toxin inhibition | 290,000 tested, 9.2% active | Vero cells, Shiga toxin protein synthesis inhibition reporter | inhibition, % at 38.7 µM; in the data active means inhibition mostly above about 28%, no sharp cut-off; inactive means mostly below about 43%
Cycloheximide cs: affects cycloheximide protein synthesis inhibition readout, counter-screen | 300,000 tested, 12% active | cell reporter, cycloheximide protein synthesis inhibition counterscreen | max response, %; in the data active means max response mostly above about 13%, no sharp cut-off; inactive means mostly below about 14%; further: read at 38.3 µM for the half of the compounds with a filed dose
LmPK inh: inhibitors of Leishmania mexicana pyruvate kinase; purified LmPK, Kinase-Glo ATP luminescence, 1 h; Potency, µM (highest dose often 57.5 µM), usual class: inhibitors; 290,000 tested, 0.37% active; AID 1721
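ATP generated from ADP (0.1 mM) and PEP (0.5 mM) by 0.1 nM LmPK over 1 h at room temperature (pH 7.2 imidazole buffer) was detected by coupled luciferase luminescence. Values were normalized to uninhibited and no-enzyme wells.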
FBPA Giardia inh: inhibitors of Giardia lamblia fructose-1,6-bisphosphate aldolase | A8B2U2 | purified Giardia FBPA | Potency, µM (highest dose often 59.6 µM), hits mostly inhibitors | 290,000 tested, 0.71% active | AID 2451; further: nearly all actives have a fitted effect of over 55% in size
Target sequence (A8B2U2 whole entry, looked up): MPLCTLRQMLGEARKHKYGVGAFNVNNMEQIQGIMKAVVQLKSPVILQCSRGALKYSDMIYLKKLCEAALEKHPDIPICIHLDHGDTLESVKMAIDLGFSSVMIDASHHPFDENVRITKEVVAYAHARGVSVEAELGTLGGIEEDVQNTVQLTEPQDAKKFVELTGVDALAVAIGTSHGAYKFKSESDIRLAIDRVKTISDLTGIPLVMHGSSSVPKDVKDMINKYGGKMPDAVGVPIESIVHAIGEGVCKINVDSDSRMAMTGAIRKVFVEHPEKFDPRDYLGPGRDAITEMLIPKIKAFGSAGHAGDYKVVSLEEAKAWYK
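40 nM FBPA preincubated 10 min at RT with compound (up to 57.5 uM final), then substrate plus GAPDH/TPI/NAD/arsenate coupling and diaphorase/resazurin added. Fluorescence read after 20 min at RT, 525/598 nm.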
Sm TGR inh: S. mansoni TGR enzyme inhibition; Q962Y6; Potency, µM (highest dose often 114 µM), actives largely listed as inhibitors; 360,000 tested, 3% active; purified TGR, DTNB reduction, TNB absorbance 405 nm; further: nearly all actives have a fitted effect of over 60% in size
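First, TGR (20 nM dispensed) and NADPH were mixed with compound. Second, a 15 min room-temperature incubation followed. Third, further NADPH and then DTNB were added to start the reaction. Finally, TNB absorbance was monitored kinetically.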
Numbers stand for hits; i = inactive; ? = inconclusive; nt = no result given; [ ] = dose if it differs, or a comment. The entries come from a sample that favours hits as a whole. Unless noted, the call rests on the fitted dose curve; in most records, active means well fitted curve in the direction sought with a large enough effect; inconclusive means small, poorly fitted or top-dose-only effect, or another doubt; inactive means no such curve, though single readings can be large; an effect the other way counts as inactive or inconclusive.

SMILES	Tb PYK inh	Shiga toxin inh	Cycloheximide cs	LmPK inh	FBPA Giardia inh	Sm TGR inh
CC1CCCCN1C(=O)CSc1nnc(-c2ccccc2F)o1 (stereo unspecified)	i	94.2	35.0	i	nt	i
O=C(Nc1ccc(Br)cc1)c1cc(-c2cccs2)on1	i	114.4	22.2	i	i	i
CCn1cc(C(=O)N2CCN(c3cccc(C)c3)C(C)C2)c(=O)c2cc(S(=O)(=O)N3CCOCC3)ccc21 (stereo unspecified)	i	nt	nt	nt	nt	i
O=C(C=Cc1ccccc1)c1cccs1	i	nt	nt	nt	nt	nt
O=c1[nH]c2ccccc2nc1-c1ccccc1	i	50	26	i	i	i
CCSc1nnc(NC(=O)c2ccc(C)o2)s1	i	33.4	26.7	i	i	i
COc1ccccc1NC(CC(=O)c1ccccc1)C(=O)OCC(=O)c1ccc(F)cc1 (stereo unspecified)	i	59.9	48.7	i	i	20µM
Cc1ccc(C(=O)Nc2nnc(S(=O)(=O)N(C)Cc3ccc(F)cc3)s2)cc1	i[15.4 µM]	nt	nt	nt	nt	i
CCOC(=O)c1sc(Nc2ccccc2)nc1C	i	56	52	i	i	i
O=C(Nc1cccnc1)c1ccc2snnc2c1	i	i	i	i	nt	i
C/C=C(\C=C\[C@@H](C)C/C=C/CC/C=C/C=C\C[C@@H](OC)/C(C)=C\C=C(C)C)CC(=O)O	nt	i	i	nt	i	nt
O=C(NC(=S)Nc1ccc(N2CCCCC2)cc1)c1ccco1	i	91.6	39.1	i	i	15.8µM
O=C(CCN1C(=O)c2cccc3cccc(c23)C1=O)N1CCOCC1	i	94	26	i	i	i
Cc1ccc(NC(=S)Nc2ccccn2)c(C)c1	i	82	48	i	i	?
CC1Cc2nc(SCC(=O)c3ccccc3)n(Cc3ccccc3)c(=O)c2S1 (stereo unspecified)	i	40.5	14.2	i	i	i
COCOc1cccc(CN2CCC2(C)C(=O)Nc2cc(OC)ccc2OC)c1 (stereo unspecified)	i	nt	nt	nt	nt	nt
CCCN(C(=O)c1ccc2c(=O)n3c(nc2c1)CCCCC3)c1cccc(Cl)c1	i	nt	nt	nt	nt	i
CCOc1ccc(CN(C(=O)c2cc3ccccc3oc2=O)C2CCS(=O)(=O)C2)cc1 (stereo unspecified)	i	110.5	68.3	i	i	i
COC(=O)c1cc(F)c(S(=O)(=O)N2CCN(S(=O)(=O)c3ccc4c(c3)OCCO4)CC2)cc1F	nt	i	i	nt	nt	nt
CCc1ccc(CNC(=O)Cn2nc(C)n3c(cc4cc(C)ccc43)c2=O)cc1	i	nt	nt	nt	nt	i
Cc1cccc(CN2CCc3c(OCC(=O)N4CCCc5ccccc54)cccc3C2=O)c1	i	i	14	i	i	i
Cc1nc(NC(=O)/C=C/c2ccccc2)n[nH]1	i	i	15	i	i	i
CNc1ccc(/C=C/C(=O)c2ccc3c(c2)OCCO3)cc1[N+](=O)[O-]	i	i	i	i	i	i
CCOC(=O)[C@]12CCC=C1N(Cc1ccc(Cl)cc1Cl)C(=O)[C@H](CC(=O)N1CCN(C(=O)c3ccco3)CC1)C2	i	nt	nt	nt	nt	nt
CCOc1ccc(N(CC(=O)Nc2ccc(OC)cc2)S(C)(=O)=O)cc1	i	53	39	i	i	i
SMILES	Tb PYK inh	Shiga toxin inh	Cycloheximide cs	LmPK inh	FBPA Giardia inh	Sm TGR inh
O=C(NCc1ccccc1Cl)c1ccc2oc(=O)n(Cc3ccccc3)c2c1	i	nt	nt	nt	nt	i
Cc1ccc(-c2[nH]ncc2C(=O)c2ccc(Br)cc2)c(O)c1	i	i	11.0	i	i	i
Cc1ccc(NCC(=O)N2CCN(S(=O)(=O)c3ccccc3)CC2)cc1F	i	nt	nt	nt	nt	i
O=C(Nc1cccc([N+](=O)[O-])c1)Nc1ccc2c(c1)CCC2	i	i	12	i	i	i
O=C(Nc1ccc(Br)cc1)c1ccccc1Br	i	89.8	55.3	i	i	i
CCOC(=O)c1ccccc1NC(=O)C1CC(=O)N(C2CCCCC2)C1 (stereo unspecified)	i	78	58	i	nt	i
C#CCOc1coc(COC(=O)c2ccccc2)cc1=O	i	i	23	i	i	i
CC(=O)Nc1ccccc1C(=O)C(=O)Nc1cccc(Br)c1	i	100	37	i	i	i
CCC(=O)c1cn(CC(=O)Nc2ccccc2)c2ccccc12	i	nt	i	i	i	i
Cn1nnnc1SCc1nnc(-c2ccc(F)cc2)o1	i	39	22	i	i	i
COc1cccc(CNC(=O)c2ccccc2SCC(=O)N2CCCC2)c1	i	nt	nt	nt	nt	i
O=C(NC1CCCC1)C1CC(c2ccc(F)cc2)=NO1 (stereo unspecified)	i	69	42	i	i	i
COc1cccc(NC(=O)CN(C)S(=O)(=O)c2cccs2)c1	i	nt	nt	nt	nt	i
O=C1C=C(c2ccccc2C(F)(F)F)C[C@@H](c2ccc3c(c2)OCO3)C1	i	nt	nt	nt	nt	i
NNC(=S)Nc1ccc(S(=O)(=O)N2CCOCC2)cc1	i	i	i	i	i	i
COc1ccc(NC(=O)CN(C)C(=O)c2cccc(S(=O)(=O)N3CCN(C)CC3)c2)cc1	i	nt	nt	nt	nt	89.1µM
Cc1ccccc1-c1nc(CS(=O)CC(=O)NC(C)CCc2ccccc2)c(C)o1 (stereo unspecified)	i	i	i	i	nt	0.14µM
Cc1ccccc1NC(=O)c1c(NC(=O)c2ccco2)sc2c1CCC(C(C)(C)C)C2 (stereo unspecified)	i	nt	nt	nt	nt	i
COc1cc(CC(=O)Nc2ccccc2N2CCOCC2)cc(OC)c1OC	i	i	i	i	i	i
CCc1ccc(NC(=O)CSc2nc(C)c(C(=O)Nc3ccccc3)c(-c3ccc(OC)c(OC)c3)c2C#N)cc1	i	nt	nt	nt	nt	i
O=C(O)c1cccc(NN=C2c3ccccc3-c3ccccc32)c1	i	84	42	i	i	i
Cc1ccc(C(=O)CC2(O)C(=O)N(CCc3ccccc3)c3ccc(Cl)cc32)cc1 (stereo unspecified)	i	nt	nt	nt	nt	i
Cc1ccc(-c2nc3cccnc3s2)cc1NC(=O)C(C)C	i	nt	nt	nt	nt	i
COc1ccc(C(=O)C(OC(=O)c2ccccc2Cl)c2ccccc2)cc1 (stereo unspecified)	i	83	28	i	i	i
Fc1ccc(NCc2n[nH]c(=S)n2Cc2ccccc2)cc1	7.1µM	i	i	?	i	i
CC(C)(C)c1nnc(N/N=C/c2ccc(Br)cc2)n(N)c1=O	i	64	55	i	i	i
CNC(=O)c1[nH]nc2c1CCc1cc(OC)ccc1-2	i	87.0	57.4	i	i	i
CC(=O)c1cccc(NC(=O)c2cnccn2)c1	i	i	i	i	i	i
COc1ccc(-c2[nH]ncc2/C=N\NC(=O)c2ccc(Br)o2)cc1OC	i	34	19	i	nt	i
COc1ccc(Nc2c(-c3ccc(Cl)cc3)nc3cnccn23)cc1OC	i	nt	nt	nt	nt	i
